Source: ChEMBL document CHEMBL1961873, “Compounds: GSK PKIS; Assays: Nanosyn kinase panel” (2012)

Columns and labels:
[1] = target: T1, Mitogen-activated protein kinase 12 (Homo sapiens) (UniProt P53778); conditions: at 1 µM;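 note: values are averaged p38gamma kinase inhibition readings, compounds tested at 1 µM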
T1 sequence (whole entry): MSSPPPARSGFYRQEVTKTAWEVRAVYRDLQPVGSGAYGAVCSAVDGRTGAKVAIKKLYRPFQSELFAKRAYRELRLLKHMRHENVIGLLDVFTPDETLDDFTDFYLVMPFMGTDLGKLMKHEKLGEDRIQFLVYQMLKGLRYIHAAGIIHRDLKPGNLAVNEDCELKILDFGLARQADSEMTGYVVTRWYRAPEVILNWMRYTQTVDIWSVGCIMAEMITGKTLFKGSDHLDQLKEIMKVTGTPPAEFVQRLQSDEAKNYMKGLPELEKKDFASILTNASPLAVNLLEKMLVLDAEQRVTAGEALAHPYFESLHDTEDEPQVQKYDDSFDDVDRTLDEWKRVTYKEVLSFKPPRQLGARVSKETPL

[2] = target: SRSF protein kinase 1 (Homo sapiens) (UniProt Q96SB4); conditions: at 0.1 µM
Sequence of SRSF protein kinase 1 (Homo sapiens) (Q96SB4 whole entry, canonical isoform): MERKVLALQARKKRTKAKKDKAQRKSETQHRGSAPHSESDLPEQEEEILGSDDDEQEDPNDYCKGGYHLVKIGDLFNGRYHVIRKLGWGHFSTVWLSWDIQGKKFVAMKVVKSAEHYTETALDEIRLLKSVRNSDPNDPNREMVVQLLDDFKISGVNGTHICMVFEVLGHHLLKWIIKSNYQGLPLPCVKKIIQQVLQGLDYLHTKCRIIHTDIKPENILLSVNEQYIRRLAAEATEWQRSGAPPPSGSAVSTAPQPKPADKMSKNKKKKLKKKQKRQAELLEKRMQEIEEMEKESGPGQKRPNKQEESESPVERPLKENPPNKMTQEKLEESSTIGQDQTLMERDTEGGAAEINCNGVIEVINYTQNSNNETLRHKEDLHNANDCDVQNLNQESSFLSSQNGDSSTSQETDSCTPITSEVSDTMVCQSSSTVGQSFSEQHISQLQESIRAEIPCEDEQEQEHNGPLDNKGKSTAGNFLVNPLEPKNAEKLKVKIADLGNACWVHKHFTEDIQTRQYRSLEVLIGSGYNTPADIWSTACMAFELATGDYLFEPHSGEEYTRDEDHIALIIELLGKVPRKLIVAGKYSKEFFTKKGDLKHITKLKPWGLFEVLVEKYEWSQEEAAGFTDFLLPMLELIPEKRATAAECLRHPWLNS

[3] = target: SRSF protein kinase 1 (Homo sapiens) (UniProt Q96SB4); conditions: at 1 µM
[4] = target: Phosphatidylinositol 4,5-bisphosphate 3-kinase catalytic subunit alpha isoform (Homo sapiens) (UniProt P42336); conditions: at 0.1 µM
Sequence of Phosphatidylinositol 4,5-bisphosphate 3-kinase catalytic subunit alpha isoform (Homo sapiens) (P42336 whole entry, canonical isoform): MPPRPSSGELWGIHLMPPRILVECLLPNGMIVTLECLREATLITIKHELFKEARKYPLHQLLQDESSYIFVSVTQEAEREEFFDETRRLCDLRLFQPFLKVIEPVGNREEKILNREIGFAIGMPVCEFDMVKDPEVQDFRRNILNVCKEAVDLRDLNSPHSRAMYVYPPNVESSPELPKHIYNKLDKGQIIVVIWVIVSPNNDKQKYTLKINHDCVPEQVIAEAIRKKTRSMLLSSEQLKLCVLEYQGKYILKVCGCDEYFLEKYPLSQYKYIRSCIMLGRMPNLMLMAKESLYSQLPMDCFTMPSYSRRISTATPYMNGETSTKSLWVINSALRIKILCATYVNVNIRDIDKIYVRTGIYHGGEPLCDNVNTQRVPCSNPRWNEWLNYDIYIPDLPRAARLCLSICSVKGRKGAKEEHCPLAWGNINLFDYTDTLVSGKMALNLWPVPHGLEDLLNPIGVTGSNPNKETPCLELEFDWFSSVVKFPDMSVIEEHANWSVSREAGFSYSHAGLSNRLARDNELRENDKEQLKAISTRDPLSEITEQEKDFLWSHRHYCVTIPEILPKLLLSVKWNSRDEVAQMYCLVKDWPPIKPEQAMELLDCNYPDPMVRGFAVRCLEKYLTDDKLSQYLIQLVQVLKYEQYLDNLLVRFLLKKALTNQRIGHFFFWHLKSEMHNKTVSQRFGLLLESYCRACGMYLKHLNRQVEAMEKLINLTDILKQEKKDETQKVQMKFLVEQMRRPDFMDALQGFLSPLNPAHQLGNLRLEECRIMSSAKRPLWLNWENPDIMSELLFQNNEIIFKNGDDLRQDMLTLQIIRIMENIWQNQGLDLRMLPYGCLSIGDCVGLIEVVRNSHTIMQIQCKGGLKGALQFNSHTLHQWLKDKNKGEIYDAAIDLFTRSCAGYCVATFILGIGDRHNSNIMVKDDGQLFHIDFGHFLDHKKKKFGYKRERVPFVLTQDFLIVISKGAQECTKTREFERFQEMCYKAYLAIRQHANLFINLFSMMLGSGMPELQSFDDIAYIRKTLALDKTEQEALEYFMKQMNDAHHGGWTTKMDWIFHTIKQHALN

[5] = target: Phosphatidylinositol 4,5-bisphosphate 3-kinase catalytic subunit alpha isoform (Homo sapiens) (UniProt P42336); conditions: at 1 µM
[6] = target: T2, Phosphatidylinositol 4,5-bisphosphate 3-kinase catalytic subunit delta isoform (Homo sapiens) (UniProt O00329); conditions: at 0.1 µM
T2 sequence (whole entry): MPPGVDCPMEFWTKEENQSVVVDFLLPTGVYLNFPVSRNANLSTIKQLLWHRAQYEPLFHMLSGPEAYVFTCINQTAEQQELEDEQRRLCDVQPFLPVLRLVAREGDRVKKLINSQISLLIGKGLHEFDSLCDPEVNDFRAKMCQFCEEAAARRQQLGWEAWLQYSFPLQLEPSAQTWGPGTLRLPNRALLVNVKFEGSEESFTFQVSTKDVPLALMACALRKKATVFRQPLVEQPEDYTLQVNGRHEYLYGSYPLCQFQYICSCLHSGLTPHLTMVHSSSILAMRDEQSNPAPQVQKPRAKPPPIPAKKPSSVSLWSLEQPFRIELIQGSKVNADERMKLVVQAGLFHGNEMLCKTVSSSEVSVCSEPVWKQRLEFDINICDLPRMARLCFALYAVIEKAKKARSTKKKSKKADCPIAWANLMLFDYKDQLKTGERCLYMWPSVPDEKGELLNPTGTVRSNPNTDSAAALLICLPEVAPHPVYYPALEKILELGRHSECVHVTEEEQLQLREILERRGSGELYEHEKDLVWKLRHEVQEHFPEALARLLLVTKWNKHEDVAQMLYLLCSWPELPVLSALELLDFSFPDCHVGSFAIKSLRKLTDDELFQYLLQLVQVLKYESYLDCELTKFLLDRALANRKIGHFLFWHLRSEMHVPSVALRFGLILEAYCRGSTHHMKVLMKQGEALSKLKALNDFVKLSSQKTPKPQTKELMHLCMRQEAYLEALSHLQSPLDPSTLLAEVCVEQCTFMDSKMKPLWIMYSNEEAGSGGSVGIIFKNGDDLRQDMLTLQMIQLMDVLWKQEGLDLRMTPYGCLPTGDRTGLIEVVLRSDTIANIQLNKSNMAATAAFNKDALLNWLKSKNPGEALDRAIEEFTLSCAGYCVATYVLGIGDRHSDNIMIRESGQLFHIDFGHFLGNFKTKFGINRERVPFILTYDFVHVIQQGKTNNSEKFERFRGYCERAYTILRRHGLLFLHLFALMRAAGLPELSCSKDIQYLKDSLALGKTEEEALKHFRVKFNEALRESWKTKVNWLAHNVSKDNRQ

[7] = target: T2, Phosphatidylinositol 4,5-bisphosphate 3-kinase catalytic subunit delta isoform (Homo sapiens); conditions: at 1 µM
[8] = target: Phosphatidylinositol 4-kinase beta (Homo sapiens) (UniProt Q9UBF8); conditions: at 0.1 µM
Sequence of Phosphatidylinositol 4-kinase beta (Homo sapiens) (Q9UBF8 2-816 limits assumed): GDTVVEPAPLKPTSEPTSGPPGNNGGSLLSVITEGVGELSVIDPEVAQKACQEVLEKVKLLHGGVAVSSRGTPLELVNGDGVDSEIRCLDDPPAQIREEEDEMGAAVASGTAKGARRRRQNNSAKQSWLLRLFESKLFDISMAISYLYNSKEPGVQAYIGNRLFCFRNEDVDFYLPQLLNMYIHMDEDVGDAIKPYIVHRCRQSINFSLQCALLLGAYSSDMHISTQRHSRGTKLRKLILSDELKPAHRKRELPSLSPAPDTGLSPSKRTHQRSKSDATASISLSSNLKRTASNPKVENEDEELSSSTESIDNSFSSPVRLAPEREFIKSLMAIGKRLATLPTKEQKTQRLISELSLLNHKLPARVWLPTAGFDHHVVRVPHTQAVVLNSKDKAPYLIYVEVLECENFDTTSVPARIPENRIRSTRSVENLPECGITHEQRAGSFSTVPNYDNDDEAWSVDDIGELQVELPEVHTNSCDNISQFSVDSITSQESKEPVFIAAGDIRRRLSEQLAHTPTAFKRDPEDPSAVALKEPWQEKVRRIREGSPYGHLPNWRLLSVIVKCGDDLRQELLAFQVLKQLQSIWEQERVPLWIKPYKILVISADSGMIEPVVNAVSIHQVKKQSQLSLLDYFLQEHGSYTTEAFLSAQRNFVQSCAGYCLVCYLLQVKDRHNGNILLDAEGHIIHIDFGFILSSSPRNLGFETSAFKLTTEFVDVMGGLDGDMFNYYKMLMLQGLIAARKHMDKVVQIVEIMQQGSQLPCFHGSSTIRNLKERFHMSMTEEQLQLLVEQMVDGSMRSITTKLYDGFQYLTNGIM

[9] = target: Phosphatidylinositol 4-kinase beta (Homo sapiens) (UniProt Q9UBF8); conditions: at 1 µM
[10] = target: Sphingosine kinase 1 (Homo sapiens) (UniProt Q9NYA1); conditions: at 0.1 µM;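 note: mean percent inhibition of SPHK1 activity, measured within the GSK PKIS screening panel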
Sequence of Sphingosine kinase 1 (Homo sapiens) (Q9NYA1 whole entry): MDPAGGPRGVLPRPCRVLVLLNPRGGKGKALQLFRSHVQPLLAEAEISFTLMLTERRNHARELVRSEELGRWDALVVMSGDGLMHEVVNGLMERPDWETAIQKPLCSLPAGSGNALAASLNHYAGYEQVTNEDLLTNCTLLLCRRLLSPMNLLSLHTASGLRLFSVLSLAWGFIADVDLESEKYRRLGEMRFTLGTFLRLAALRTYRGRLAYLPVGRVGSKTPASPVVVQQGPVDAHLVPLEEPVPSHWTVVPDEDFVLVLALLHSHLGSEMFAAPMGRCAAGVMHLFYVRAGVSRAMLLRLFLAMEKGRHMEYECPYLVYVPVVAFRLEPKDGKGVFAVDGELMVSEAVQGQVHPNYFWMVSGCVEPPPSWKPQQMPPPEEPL

| SMILES | inhibition [1] | inhibition [2] | inhibition [3] | inhibition [4] | inhibition [5] | inhibition [6] | inhibition [7] | inhibition [8] | inhibition [9] | inhibition [10] |
| --- | --- | --- | --- | --- | --- | --- | --- | --- | --- | --- |
| Cc1cccc2c1NC(=O)/C2=N\Nc1ccc(S(N)(=O)=O)cc1 | 0.72% | -0.92% | -1.02% | 2.47% | 1.9% | 1.83% | 3.28% | -4.22% | -2.85% | 0.78% |
| Fc1ccc(-c2nn3ncccc3c2-c2ccnc(Nc3ccc4c(c3)OCCO4)n2)cc1 | 4.06% | -3.43% | -6.44% | 3.44% | 6.99% | 3.64% | 9.87% | -5.48% | -0.74% | 1.29% |
| O=C(Nc1n[nH]c2cc(-c3ccc(F)cc3)ccc12)C1CC1 | 2.53% | -1.78% | -2.19% | 5.93% | 9.6% | 7.39% | 10.8% | 3.38% | -2.55% | 2.17% |
| COc1cccc(-n2ncc3c(N/N=C/c4ccc(F)cc4)ncnc32)c1 | 1.41% | -0.75% | 2.6% | 3.46% | 19.1% | 0.55% | 17.3% | -4.22% | -5.29% | 2.72% |
| Fc1ccc(-c2nn3ccccc3c2-c2ccncc2)cc1 | 1.62% | -2.12% | -2.82% | 0.14% | 1.14% | 0.32% | 2.31% | -1.2% | 1.37% | -0.49% |
| Clc1ccc(-c2nn3ncccc3c2-c2ccnc(Nc3ccccc3)n2)cc1 | 1.71% | -1.15% | -1.1% | 2.48% | 5.33% | 4.92% | 7.17% | -0.39% | 0.11% | 0.81% |
| N#Cc1c(NC(=O)CN2CCOCC2)sc2c1CCCC2 | 3.63% | -1.48% | 3.81% | 3.43% | 3.19% | 0.47% | 0.45% | 0.92% | -0.98% | 0.08% |
| Fc1cccc(COc2ccc(Nc3ncnc4sc(-c5ccco5)cc34)cc2Cl)c1 | 4.18% | -1.79% | -2.01% | 6.18% | 17.2% | 2.28% | 12.4% | -1.28% | 0.68% | 0% |
| Cc1ccc2c(-c3ccnc(Nc4ccccc4)n3)c(-c3ccc(F)cc3)nn2n1 | 2.32% | -1.57% | -2.42% | 2.88% | 0.97% | 2.44% | 4.54% | 2.52% | 1.56% | 0% |
| O=C(O[C@H]1CN[C@H](C#Cc2cc3ncnc(Nc4ccc(Cc5ccccc5)cc4)c3s2)C1)N1CCOCC1 | 1.72% | -2.56% | -2.4% | 3.61% | 11.2% | 1.42% | 8.98% | 0.59% | -0.78% | 0.79% |
| CNC(=O)c1cc(-c2ccc(F)cc2)cc(-c2ccc(S(=O)(=O)N3CCCC3)cc2)c1N | 2.47% | -2.58% | -1.56% | 2.34% | 1.39% | 0.79% | 1.11% | -2.09% | 1.93% | -0.85% |
| c1cc(-c2cnn3nc(N4CCOCC4)ccc23)nc(NC2CC2)n1 | 13.6% | -1.17% | 1.29% | 2.09% | 6.22% | 1.85% | 4.21% | 0.77% | 21% | -1.93% |
| c1ccc(COc2ccc(Nc3ncnc4ccc(-c5ccco5)cc34)cc2)cc1 | 0.69% | -1.86% | -1.65% | 0.06% | 2.59% | 3.33% | 4.52% | -1.76% | -1.04% | 1.84% |
| CC(C)(CO)CNC(=O)c1ccc2c(c1)/C(=N/Nc1ccc(S(N)(=O)=O)cc1)C(=O)N2 | 0.79% | -1.95% | -1.91% | -2.03% | -1.12% | -0.73% | 2.18% | -1.03% | -0.32% | 0.09% |
| CC(=O)Nc1cccc(C#Cc2cncnc2Nc2ccc(OCc3cccc(F)c3)c(Cl)c2)c1 | 1.97% | -1.41% | -3.44% | 1.85% | 1.66% | 2.58% | 0.8% | -0.32% | -1.07% | -0.47% |
| CC(=O)NCc1cccc(C#Cc2cncnc2Nc2ccc(OCc3cccc(F)c3)c(Cl)c2)c1 | 1.37% | -0.72% | -2.28% | -1.17% | 0.49% | -1.34% | -0.33% | -4.32% | -2.4% | 2.94% |
| CCn1c(-c2nonc2N)nc2c(C#CC(C)(C)O)nc(OC[C@H](N)c3ccccc3)cc21 | 3.95% | -2.57% | -1.89% | 1.03% | 1.06% | 0.44% | 1.52% | -2.33% | 0.6% | 0.65% |

| SMILES | inhibition [1] | inhibition [2] | inhibition [3] | inhibition [4] | inhibition [5] | inhibition [6] | inhibition [7] | inhibition [8] | inhibition [9] | inhibition [10] |
| --- | --- | --- | --- | --- | --- | --- | --- | --- | --- | --- |
| CC(C)COC(=O)c1ccc2c(c1)/C(=C/Nc1ccc(S(N)(=O)=O)cc1)C(=O)N2 | -0.52% | -0.82% | -1.99% | 3.8% | -1.43% | 0.18% | 2.64% | 4.22% | -2.78% | 2.57% |
| O=S(=O)(CCNCc1ccc(-c2ccc3ncnc(Nc4ccc(OCc5cccc(F)c5)c(Cl)c4)c3c2)o1)c1ccccc1 | 5.41% | -1.17% | -1.46% | 5.28% | 5.59% | 0.47% | 6.33% | -6.34% | -9.91% | 1.07% |
| COC(=O)Nc1nc2ccc(Oc3ccc(NC(=O)Nc4cccc(Cl)c4)cc3)cc2[nH]1 | 0.02% | -2.58% | -2.98% | -0.11% | 4.1% | -0.7% | 3.93% | 3.19% | -4.1% | 1.12% |
| COc1cc(N2CCN(C(C)C)CC2)ccc1Nc1nc(Nc2ccc(F)cc2C(N)=O)c2cc[nH]c2n1 | 2.22% | -2.51% | 1.46% | 0.53% | 0.95% | -1.34% | 2.71% | 0.5% | -1.98% | 0.81% |
| NC(=O)c1sc(-n2cnc3ccc(C(F)(F)F)cc32)cc1OCc1ccccc1Br | 2.37% | -1.69% | -2.85% | 3.78% | 4.29% | 1.52% | 4.21% | -2.33% | -2.08% | 2.38% |
| COc1cc2c(cc1Nc1nc(Nc3ccsc3C(N)=O)c3cc[nH]c3n1)N(C(=O)CN(C)C)CCC2(C)C | 4.23% | -1.82% | 15.8% | 4.65% | 5.27% | 2.82% | 13.9% | -0.32% | -1.38% | 3.22% |
| CCn1c(-c2nonc2N)nc2cnc(Oc3cccc(NC(=O)c4ccc(N(C)C)cc4)c3)cc21 | 1.5% | -1.72% | -1.86% | -0.72% | 0.76% | 0.62% | 1.65% | -0.87% | 2.47% | -2.61% |
| Cc1cccc(Nc2ncc(-c3ccccc3)o2)c1 | 4.77% | -2.35% | 0.2% | 0.69% | -0.17% | 0.73% | 1.52% | 1.05% | 2.54% | 1% |
| COc1cc(/C=N/Nc2ncnc3[nH]ncc23)ccc1O | 2.2% | -1.89% | 2.08% | 10.2% | 44.2% | 3.6% | 20.3% | 6.86% | 30.9% | -1.46% |
| CN(C)CCOc1ccc(-c2nc(-c3ccncc3)c(-c3ccc4c(c3)CC/C4=N\O)[nH]2)cc1 | 1.28% | -0.47% | -0.41% | 3.08% | 3.29% | 1.62% | 4.12% | -1.17% | -2.78% | 11.7% |
| COc1cccc(-c2c[nH]c3c(N/N=C/c4ccncc4)ncnc23)c1 | 14.7% | 0.71% | -1.68% | 1.14% | 4.14% | 0.94% | 3.3% | -3.02% | 0.08% | -4.21% |
| Nc1ncc(-c2cccc(S(N)(=O)=O)c2)c2scc(-c3ccc(F)c(Cl)c3)c12 | 3.12% | -2.06% | -3.1% | 4.44% | 8.82% | 1.02% | 3.18% | 7.12% | 1.6% | -0.6% |
| Nc1nc(-c2cccc(Cl)c2)c(-c2ccc3ncccc3n2)s1 | 3.06% | 0.23% | 2.87% | 4.68% | 8.41% | 2.57% | 6.4% | 0.45% | -3.79% | -1.31% |
| COc1ccc(-c2nn3ncccc3c2-c2ccnc(Nc3ccc4c(c3)OCCO4)n2)cc1 | 1.16% | -0.82% | -2.72% | 2.37% | 3.63% | 2.13% | 5.91% | -2.82% | -1.12% | -0.35% |
| COc1cc(Nc2nccc(Nc3ccc4c(C)n[nH]c4c3)n2)cc(OC)c1OC | 1.69% | -2.15% | -3.51% | 1.57% | 3.03% | 2.45% | 21.3% | 3.96% | 4.89% | -0.37% |
| CN1CCC(n2cnc(-c3ccc(F)cc3)c2-c2ccnc(Nc3ccccc3)n2)CC1 | 9.03% | -1.25% | -1.27% | 1.36% | 1.8% | -0.07% | 4.79% | -0.93% | 1.36% | 1.77% |
| N#Cc1c(NC(=O)c2ccc(F)cc2)sc2c1CCCC2 | 0.08% | -1.47% | -1.93% | 1.06% | 0.48% | 1.32% | -1.48% | -4.06% | 1.29% | -0.62% |
